# Experimental data from ChEMBL document CHEMBL3988442, “University of Dundee, Small-Polar-MMV Screening Library” (2021).
# Where “and” joins values, the source holds several entries; their conditions need not be identical. Identical values can stand only once. Among all 34,000 compounds or so, about 290 (0.85%) showed an effect of 50% or more. The full list was thinned out, with strong results kept by preference.
# Test system: Plasmodium falciparum
# Experiment: Plasmodium falciparum sporozoite viability assay
# Type: functional, organism-based
# Design: scale not given: in the data most compounds retested in dose-response had high values
SMILES,Percent Effect,Percent Effect (10 mM as filed; unlikely as a test dose)
CC(C)(O)CN1CCN(C(=O)COCc2ccccc2Cl)CC1,,71.26% and 47.5% and 53.2%
Cc1nccn1C1CCCN(C(=O)Cc2cn3ccccc3n2)C1 (centres undefined),3.916%,
Cc1nc(-c2nc(C(=O)N(C)C)c3ccccn23)cn1C(C)C,,38.79% and 23.46% and 42.96%
Cn1cnc2c1CCN(Cc1csc(-c3ccccc3F)n1)C2,,76.94% and 88.44% and 75.64%
CCn1cc(NC(=O)Nc2ccc3c(c2)OCCO3)cn1,,64.15% and 57.73% and 68.6%
CC(C)c1nc2c(n1C)CCN(Cc1nc(-c3cccs3)no1)C2,,44.7% and 61.16% and 58.76%
Cn1nc(C2CNCCO2)cc1CCOc1ccc(C(F)(F)F)cc1 (centres undefined),8.847%,
Cc1[nH]/c(=N\C(=O)c2csc(NC3CCCC3)n2)sc1C,,52.39% and 34.41%
O=C(O)C(F)(F)F.O=C(O)C(F)(F)F.c1cncc(C2COC3(CCN(Cc4cccs4)CC3)C2)c1 (centres undefined),-1.667%,
CN(C)C(=O)CN1CCCCC1c1nc(N)ncc1-c1ccc(Cl)cc1 (centres undefined),-1.537%,
Cc1cnc(N(C)Cc2cnc3ccccc3n2)nc1N(C)C,,42.78% and 58%
CN1CCOC(C(=O)Nc2ccc3c(c2)nc(C2CC2)n3C)C1 (centres undefined),,-13.44% and -13.85%
CSCc1cc(F)ccc1CNC(=O)N1CCOCC1,1.579%,
COc1cc(CNCC(C)O)cc(Cl)c1OCc1ccc(C)cc1.Cl (centres undefined),-5.385%,
CC(C)CN(C)Cc1nc2c(cnn2C)c(=O)[nH]1,7.587%,
O=C(NCc1ccccc1F)N1CCC(C2OCCO2)CC1,0.1127%,
O=C(Nc1ccc(Cl)cc1)c1nn(C2CCS(=O)(=O)C2)c2c1CCCC2 (centres undefined),,-17.96% and -20.43%
O=C(CCc1ccco1)Nc1cc(C(F)(F)F)c[nH]c1=O,-11.4%,
CSc1nccc(N2CCC(NCc3ccc4c(c3)OCO4)CC2)n1,4.585%,
COc1ccccc1C(=O)Nc1nc2c(s1)CN(S(=O)(=O)C1CC1)CC2,,82.29% and 80.43%
O=C(NCC1CC1)C1CN(C(=O)NC2CCCC2)Cc2cncn2C1 (centres undefined),10.46%,
CC(CO)CN(Cc1ccccc1)Cc1cnc2ccccc2n1 (centres undefined),,33.49% and 37.4%
CS(=O)(=O)NCc1cn2c(n1)CN(C(=O)c1ccc[nH]1)CC2,-21.11%,
CC(=O)N1N=C(c2cccs2)OC1C(=O)Nc1ccc(C)cc1 (centres undefined),-16.37%,

SMILES,Percent Effect,Percent Effect (10 mM as filed; unlikely as a test dose)
CCc1nc(CN2CCN(CC(O)c3ccccc3)CC2)no1 (centres undefined),,4.576% and 5.713% and -3.353%
Cc1cc(C)n(C2CN(CCC(=O)NC3CCCCC3)C2)n1,-0.4038%,
Cc1cnn(CC2CCCN2C(=O)c2c(C)noc2C(C)C)c1 (centres undefined),2.244%,
O=C(NCCc1ccccc1)c1cccc(S(=O)(=O)NC2CCOC2)c1 (centres undefined),-7.302%,
Cc1ncncc1-c1ccnc(NC(C)C)n1,-0.5927%,
CC(=O)NCC(=O)N1CCOC(c2cccc(N)n2)C1 (centres undefined),2.685%,
CCOc1ccc(-c2cc(=O)n3c(n2)CCCCC3)cc1,-4.121%,
Cc1cc(C)n(CC2CCCN2CC(=O)NC2CCOCC2)n1 (centres undefined),-10.14%,
Cc1cncc(NC(=O)c2ccc(CN3CC[C@H](O)C3)cc2)c1,,88.45% and 79.14%
Cc1nc(CC(=O)N2CCC(c3nn(C)c4ncccc34)CC2)cs1.Cl,3.729%,
Cc1cc(CN(C)C(=O)c2ccc(N(C)C)nc2)no1,3.089%,
Cc1ccc(-c2nc(CN3CCc4cnc(C)nc4C3)no2)cc1,16.875%,
CC(=O)N1CCC(CCc2ccnc(NC(=O)c3ccccn3)c2)CC1,,74.38% and 72.77% and 65.08%
CC(C)c1nccn1-c1cncc(C2CCCN(C3CCCC3)C2)n1 (centres undefined),-6.527%,
Brc1cccc(-c2nnc(CNCCn3cccn3)o2)c1,2.399%,
O=C(NC1CCCC1)C1Cc2nc(-c3ccsc3)sc2N1CC1CC1 (centres undefined),,9.544% and 5.829% and 5.902%
COCCOc1ccc(F)cc1NCc1nc2ccccc2n1C,,8.05% and -7.699% and 5.859%
Cc1nccc(C(=O)N2CCCC(c3cc(C(F)(F)F)[nH]n3)C2)n1 (centres undefined),8.419%,
Cl.O=C(Nc1ccccn1)c1cncc(C2CCNCC2)n1,-0.4476%,
COc1cccc(Nc2nc(-c3ccncc3)nc3c2CNCC3)c1.Cl,6.202%,
CCCc1cc(CNC(=O)C2CCOc3ccccc3C2)on1 (centres undefined),10.71%,
Fc1ccc(-c2noc([C@@H]3Cc4nc[nH]c4CN3)n2)cc1,,27.52% and 35.27%
CCn1ncc2c1CCCC2NCc1ccc(OC)c(C)c1 (centres undefined),1.069%,
O=C(Nc1ccccc1F)c1nn(C2CCS(=O)(=O)C2)c2c1CCCC2 (centres undefined),,38.15% and 35.56%

SMILES,Percent Effect,Percent Effect (10 mM as filed; unlikely as a test dose)
c1ccc2sc(N3CCCC4(CCOC4)C3)nc2c1 (centres undefined),,-44.73% and -22.63% and -45.78%
CSc1cc2c(cc1NC(=O)NCC(=O)N(C)C)OCCO2,,-16.92% and -17.04% and -26.51%
c1ccc2sc(N3CCC4(CCCN4Cc4ncc[nH]4)CC3)nc2c1,,21.32% and 38.1%
O=C(c1ccc(C2CCCO2)s1)N1Cc2ccccc2C1 (centres undefined),,-3.474% and -5.294% and -6.784%
CC(=O)N[C@H]1CCO[C@@H](c2cccc(NC(=O)c3cccc(F)c3)c2)C1,,55.02% and 42.93% and 54.57%
CC(C)n1nnc(CC(=O)NCC2(c3ccccc3F)CCCC2)n1,17.65%,
COc1cccc(Nc2nc(C3CCNCC3)c3sc(C)c(C)n23)c1.Cl,,77.36% and 36.71% and 52.33%
COc1ccccc1CN1CCC2(CCC(C(=O)N(C)C)O2)CC1 (centres undefined),9.72%,
CCc1ccc(C(=O)O)cc1S(=O)(=O)Nc1ccc(F)c(C#N)c1,9.76%,
Cc1nn(C)cc1-c1cc(C(=O)NCC(C)(C)c2cccc(F)c2)n[nH]1,-0.9712%,
CC1=Nc2c(c(=O)[nH]n2C2CCCC2)C(c2ccc(C(=O)O)cc2)S1 (centres undefined),-7.784%,
CC(=O)N1CCCC(C(=O)c2cnn(-c3ccc(F)cc3)c2N)C1 (centres undefined),,27.98% and 70.48% and 45.02%
CN1CCCC1c1ccnc(C(=O)N(C)C2CCCCC2)c1 (centres undefined),7.615%,
Cc1ccc(CN(CCN(C)C)Cc2ccnn2C2CCCCO2)o1.O=C(O)CC(O)(CC(=O)O)C(=O)O (centres undefined),-4.714%,
Cc1cccc(CN2CCCn3c(nnc3CN3CCCC3=O)C2)n1.O=C(O)C(F)(F)F,-1.313%,
O=S1(=O)CCC(N(Cc2nc(-c3ccccn3)no2)Cc2cccs2)C1 (centres undefined),22.13%,
CCOc1ccccc1OC1CCN(Cc2ccn(C)c(=O)c2)CC1,8.133%,
O=C(Cn1cc(C2CC2)nn1)N(Cc1ccco1)CC1CCCO1 (centres undefined),-0.6519%,
CCC1c2ccsc2CCN1C(=O)NCc1ccc(C)nc1 (centres undefined),6.154%,
CCCc1nc(CN2CCN(CC(O)c3ccccc3)CC2)no1 (centres undefined),,-24.09% and -24.64% and -18.14%
Cc1cc(C)n(CC2CCCCN2CCc2ccncc2)n1 (centres undefined),5.224%,
O=C(Nc1cc(CCC2CCN(CCO)CC2)ccn1)c1ccccn1,,45.19% and 58.77% and 35.89%
CN(C)c1ccc(C(=O)N2CCN(CC(O)C(C)(C)C)CC2)nn1 (centres undefined),-6.949%,
c1ccc(OCCN2CCc3c(ncn3C3CC3)C2)cc1,1.314%,

SMILES,Percent Effect,Percent Effect (10 mM as filed; unlikely as a test dose)
O=C(CCOc1ccccc1F)N1CCC(O)CC1,,-2.056% and -15.58% and -4.248%
NC(=O)c1cc(C2CCCN(C(=O)CCc3ccncc3)C2)n[nH]1 (centres undefined),-0.3069%,
CC(NCC1=Cc2cc(Cl)ccc2OC1)c1nnc2n1CCCC2 (centres undefined),-0.2255%,
CC(=O)N1Cc2ccccc2C[C@H]1C(=O)Nc1ccccn1,,80.79% and 67.33%
COc1cc(CCC(=O)N2CCC(c3cc4ncc(C)nc4[nH]3)C2)on1 (centres undefined),3.144%,
Cc1nn(C)c(C)c1C1CCCN1c1ncnc2sccc12 (centres undefined),-0.7353%,
CCN(CC)S(=O)(=O)c1cc2c3c(c1)c(C)cc(=O)n3CC2,16.61%,
c1ccc(-c2nc(CN3CCOC(Cn4cccn4)C3)cs2)cc1 (centres undefined),,-13.99% and -29.39%
Cc1cn2c(n1)CCC(NC(=O)c1[nH]ncc1Br)C2 (centres undefined),-6.244%,
Cn1cnc2cc(NC(=O)c3n[nH]c4c3CCC4)ccc21,,-48.98% and -33.08%
Cc1cc(C)n(CC2CCCCN2CC(=O)NC2CCOCC2)n1 (centres undefined),14.15%,
CC(=O)N1CCN(C(=O)Nc2cnc3c(cnn3C(C)C)c2)CC1,25.32%,
COc1ccncc1NC(=O)c1[nH]nc(C(C)C)c1Br,,41.3% and 28.4%
O=C(c1[nH]nc(C2CC2)c1Cl)N1CCN(C2CC2)C(=O)C1,,67.53% and 69.62%
CC(=O)NC1CCCN(C(=O)NCc2cccnc2N(C)C)C1 (centres undefined),-28.43%,
COc1ccccc1CNC(=O)CNCCn1cc(C)cn1,7.81%,
c1cc(-c2cn[nH]c2)ncc1CN1CCCCC1,,-7.187% and -9.51%
CN(C)c1cc(C(=O)N2CCN(c3cc(C#N)ccn3)CC2)ccn1,0.09769%,
Cc1nc(-c2nc(C(=O)NC3CC3)c3ccccn23)cn1C(C)C,,58.89% and 55% and 41.86%
COC(=O)CC1CCN(C(=O)Nc2ccc(-c3ccn[nH]3)cc2)C1 (centres undefined),,84.64% and 84.71% and 100.4%
CN(C)CCNC(=O)[C@H]1C[C@@H]2CN(C(=O)NCc3ccccc3)C[C@H]1O2.O=C(O)C(F)(F)F,-11.68%,
O=C(Cn1cc(Cl)cn1)Nc1ccc2c(c1)OCO2,,-26.57% and -36.31%
